35 compounds from PubChem BioAssay can be followed below.

A short description of the first test: COS7 lysate on small-molecule microarray, probe aHis, 635 nm (AID 1123).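 Also: z-score combines 667nm fluorescence intensity with signal-to-noise per printed compound spot.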 As to conditions: COS7 cell lysate, fluorescence, higher = more signal.
The compound `O=C1NC(=O)C2C1C=CC(C(O)C1CCCCC1)N2Nc1ccccn1` (stereo unspecified) yielded a composite z-score of 1.36.

In turn, `COC(=O)C1(CC(C)C)C=C2C(=C(C)C(=O)C2C)CN1` (stereo unspecified) yielded a composite z-score of 1.63.

Turning to `Cc1ccc(N2C(=O)c3ccccc3[C@@H](C(=O)NCCN3CCOCC3)[C@@H]2c2ccc(CO)cc2)nc1`, the composite z-score came to 0.719.

Regarding `COCCOC(=O)N1C(=O)[C@@]2(c3cc(C#CCNC(N)=O)ccc31)[C@H](c1ccc(O)cc1)N1[C@H](c3ccccc3)[C@H](c3ccccc3)OC(=O)[C@H]1[C@@H]2C(=O)N1CCc2cc(OC)c(OC)cc2C1`, the composite z-score was 0.781.

As for `O=C(NC1CC1)[C@@H]1c2ccccc2C(=O)N(C2CCCCC2)[C@H]1c1ccc(CO)cc1`, the composite z-score worked out at 2.64.

For `COc1ccc([Si](C)(C)[C@@H]2[C@@H](CC(=O)N(CCO)Cc3ccccc3)O[C@]3(C(=O)N(Cc4cccc(I)c4)c4ccccc43)[C@H]2C)cc1`, the composite z-score stood at 0.763.

A short description of the next test: probe aLAP1 signal on lysate-treated microarray – cell lysate, small-molecule microarray, COS7 lysate, primary screen (AID 1124).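 Also: lysate comes from COS7 cells expressing LAP1 and is applied at 0.3 µg/mL; score merges spot fluorescence near 667 nm with signal-to-noise over triplicate slides.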 As to conditions: probe aLAP1, fluorescence, higher = more signal.
For the compound `O=C(O)C1=CC[C@H]2C(=O)N(c3ccccc3)C(=O)[C@@H]12`, the composite z-score was found to be 0.453.

For `CCc1cccc(NC(=O)O[C@H]2[C@H](OC(=O)Nc3ccccc3-c3ccccc3)[C@H](OC(=O)Nc3ccccc3-c3ccccc3)[C@@H](OC)O[C@@H]2CO)c1`, the composite z-score came out at 0.0611.

Regarding `C=C(COC)/C(=C/C[C@@H](OC(C)=O)c1cccc(OCCO)c1)c1cnc2ccccc2c1`, the composite z-score is 0.0842.

In the case of `Cc1ccc(S[C@]2(C(=O)NCc3ccccc3)CC(=O)N(Cc3ccccc3C(F)(F)F)[C@@H]2c2ccc(CO)cc2I)cc1`, the composite z-score was 1.04.

As for `COCCOC(=O)N1C(=O)[C@@]2(c3cc(C#CC4(O)CCCCCC4)ccc31)[C@H](C(N)=O)[C@H]1C(=O)O[C@H](c3ccccc3)[C@H](c3ccccc3)N1[C@@H]2c1ccc(OCCO)cc1`, the composite z-score was 0.412.

`COc1c(C)cc(-c2cc3c(c(CCc4ccccc4)n2)[Si](C(C)C)(C(C)C)O[C@H]3c2ccccc2)cc1C`: the composite z-score is -0.153.

In turn, `COC(=O)[C@@]1(Cc2ccc(F)cc2)[C@H]2c3cc(C(=O)N(C)C)n(Cc4cccc5ccccc45)c3C[C@H]2CN1C(=O)c1ccccc1` had a composite z-score of 0.881.

Take `CC(C)C[C@@H]1NC(=O)[C@@H]2C[C@H](C(=O)NCCCCCNC(=O)CS)[C@H](c3ccc(O)cc3)N2C1=O`: the composite z-score is -0.646.

`C=C[C@@H](CO)NS(=O)(=O)c1ccc(Br)cc1` gave a composite z-score of -0.32.

`COC(=O)[C@@]1(Cc2ccc(F)cc2)[C@H]2c3cc(C(=O)N(C)C)n(CCF)c3C[C@H]2CN1C(=O)c1ccccc1` registered a composite z-score of 0.89.

The compound `COC(=O)[C@@]1(Cc2ccccc2)[C@H]2c3cc(C(=O)N(C)C)n(Cc4nc5ccccc5[nH]4)c3C[C@H]2CN1C(=O)c1ccccc1` returned a composite z-score of 0.972.

Compound `C=C(C(=O)CC[C@@H](OC(=O)c1ccccc1-c1ccccc1C(=O)O)c1ccc(OCCO)cc1)C(C)C` yielded a composite z-score of -0.0004.

`COCCOC(=O)N1C(=O)[C@@]2(c3cc(C#CCCO)ccc31)[C@H](C(=O)N1CCN(c3ncccn3)CC1)[C@H]1C(=O)O[C@H](c3ccccc3)[C@H](c3ccccc3)N1[C@@H]2c1ccc(OCCO)cc1` returned a composite z-score of 0.419.

The compound `O=C1OC[C@@H](c2ccccc2)n2cc(/C=C/c3ccccc3)cc21` yielded a composite z-score of -0.475.

Compound `CCOC(=O)C[C@H]1[C@H](OC(=O)c2cc3ccccc3oc2=O)[C@@H](NC(=O)Cc2ccc(OC)cc2)c2cc(OCCCO)ccc2N1C(=O)Cc1ccc(OC)cc1` returned a composite z-score of -0.0915.

`C=CCN1C(=O)[C@@]2(O[C@@H](CCO)[C@H]([Si](C)(C)c3ccc(OC)cc3)[C@H]2C)c2cc(N3CCCCC3=O)ccc21` came in with a composite z-score of 0.0635.

`COc1ccc(CCNC(=O)[C@@]2(C)c3ccccc3C(=O)N(Cc3ccc(OC(F)(F)F)cc3)[C@H]2c2ccc(CO)cc2)cc1` gave a composite z-score of 0.687.

Turning to `COC(=O)[C@@]1(Cc2ccccc2)[C@H]2c3cc(C(=O)N(C)C)n(CCF)c3C[C@H]2CN1C(=O)c1ccccc1`, the composite z-score amounted to 1.08.

In the case of `COc1ccc(NN2C(C(O)c3ccc(F)cc3)C=CC3C(=O)N(C4CCCCC4)C(=O)C32)cc1` (stereo unspecified), the composite z-score came to 0.0892.

Compound `COC(=O)[C@@]1(Cc2ccc(F)cc2)[C@H]2c3cc(C(=O)N(C)C)n(Cc4ccsc4Br)c3C[C@H]2CN1C(=O)c1ccccc1` gave a composite z-score of 1.65.

With `COc1ccc(NN2C(C(O)c3ccccc3)C=CC3C(=O)N(C4CCCCC4)C(=O)C32)cc1` (stereo unspecified), the composite z-score was 0.4.

Compound `C=CC[C@H](OC(=O)Nc1ccc(SC)cc1)c1ccc(O)c(F)c1` displayed a composite z-score of -0.172.

Turning to `CO[C@H]1O[C@H](CO)[C@@H](OC(=O)CCc2ccccc2)[C@@H]2OC(=O)[C@@H](Cc3ccc4ccccc4c3)C/C=C/C[C@H](Cc3ccc4ccccc4c3)C(=O)O[C@@H]12`, the composite z-score is 0.273.

As for `COC(=O)[C@H](Cc1ccccc1)N1CC(C)(OC)O[C@@H](Cc2ccccc2)[C@H]1/C=C/C1CC1` (stereo partly specified), the composite z-score amounted to 0.106.

Take `C[C@H]1C2[C@H](Cc3ccccc3)NC(=O)[C@]23C(=O)N[C@@H](Cc2ccccc2)C(=O)N2CCC[C@H]2C(=O)NC/C=C/CC/C=C/C3[C@@H]2O[C@]12C` (stereo partly specified): the composite z-score came to 0.472.

Regarding `C=C(C(=O)CC[C@@H](OC(=O)c1ccccc1-c1ccccc1C(=O)O)c1cccc(OCCO)c1)C(C)C`, the composite z-score is 1.2.

For the compound `C=C(CCCC)C(=O)CC[C@H](OC(=O)c1ccccc1-c1ccccc1C(=O)O)c1cccc(OCCO)c1`, the composite z-score was found to be 1.07.

Consider `C=C(CCCC)/C(=C/C[C@@H](OC(C)=O)c1cccc(OCCO)c1)c1cc(C(=O)OC)ccc1OC`, for which the composite z-score is -0.247.

Take `CCCCCN1CC=CC23O[C@@H]4/C=C\CCCOC(=O)C4[C@H]2C(=O)N(CCO)[C@@H]3C1=O` (stereo partly specified): the composite z-score came out at 0.657.

In turn, `O=C1NC(=O)C2C1C=CC(C(O)C1CCCCC1)N2Nc1ccccn1` (stereo unspecified) had a composite z-score of -0.636.

For `COC(=O)C1(CC(C)C)C=C2C(=C(C)C(=O)C2C)CN1` (stereo unspecified), the composite z-score worked out at 0.311.

Compound `Cc1ccc(N2C(=O)c3ccccc3[C@@H](C(=O)NCCN3CCOCC3)[C@@H]2c2ccc(CO)cc2)nc1` showed a composite z-score of -0.496.

The compound `COCCOC(=O)N1C(=O)[C@@]2(c3cc(C#CCNC(N)=O)ccc31)[C@H](c1ccc(O)cc1)N1[C@H](c3ccccc3)[C@H](c3ccccc3)OC(=O)[C@H]1[C@@H]2C(=O)N1CCc2cc(OC)c(OC)cc2C1` yielded a composite z-score of -0.0347.

Compound `O=C(NC1CC1)[C@@H]1c2ccccc2C(=O)N(C2CCCCC2)[C@H]1c1ccc(CO)cc1` came in with a composite z-score of 1.99.

As to `COc1ccc([Si](C)(C)[C@@H]2[C@@H](CC(=O)N(CCO)Cc3ccccc3)O[C@]3(C(=O)N(Cc4cccc(I)c4)c4ccccc43)[C@H]2C)cc1`, the composite z-score was 0.363.
